PubChem BioAssay (NCI)
Several values for one entry are separate records, joined by “and”; a condition that tells them apart may be missing. Identical values can stand only once. About 83,000 compounds went through this panel and 20% of them were active in at least one assay; those are over-represented in the sample as a whole.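 Plates (96-well) were seeded with cells, treated with compound at one concentration, and incubated for 48 hours before percent growth was determined.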 Values without a mark were called inactive. Activity calls are given as the source filed them. The calls were made as follows: active = growth percent below 10; inactive = the rest.

Key:
Test in all cases: NCI-60 one-dose screen, 48 h (100 = growth as untreated, 0 = no growth, -100 = all killed)
Conditions in all cases: 10 µM unless noted
[1] = system: DU-145 prostate
[2] = system: K-562 leukemia
[3] = system: MALME-3M melanoma
[4] = system: MDA-MB-231 breast
[5] = system: RXF 393 renal
[6] = system: SF-268 CNS
[7] = system: SF-295 CNS
[8] = system: SF-539 CNS
[9] = system: UACC-257 melanoma
[10] = system: M14 melanoma

Structure (SMILES)	growth [1]	growth [2]	growth [3]	growth [4]	growth [5]	growth [6]	growth [7]	growth [8]	growth [9]	growth [10]
C[C@]12CC[C@H]3[C@@H](C[C@@H]4SC(Nc5cccc(F)c5)=N[C@@]45CC(=O)CC[C@]35C)[C@@H]1CCC2=O	17.2%	-0.515% (active)	22.8%	38.2%	-28.4% (active)	55.7%	-18.8% (active)	-5.93% (active)	73%	–
O=C(CCCN1CCC2(CC1)C(=O)NCN2c1ccccc1)c1ccc(F)cc1	79% and 34%	86% and 85.1%	96.1% and 92.9%	103% and 74.2%	116% and 105%	91.1% and 62.8%	96.3% and 63.4%	124% and 62.6%	33.6% and 21.6%	–
O=C(NC(Cl)=C(Cl)Cl)P(=O)(c1ccccc1)c1ccccc1	118%	121%	104%	98.9%	100%	110%	72.9%	106%	110%	–
N#CC(N)c1ccccc1 (stereo not given)	106%	116%	98.9%	108%	112%	102%	102%	103%	101%	–
Nc1ccc2c(c1)Cc1cc(N)ccc1-2	107%	112%	85.7%	75.6%	87.9%	95.4%	100%	96.8%	91.3%	–
CO[C@H]1[C@H](O[C@@H]2C[C@@H]3C/C=C/C(=O)O[C@@H](CO)C[C@H](O)[C@@H]4C[C@H](C)[C@H](C/C=C\C=C\[C@H](C)C[C@H](C2)O3)O4)O[C@@H](C)[C@H](O)[C@H]1O	52.5%	25.4%	85.5%	92.9%	88%	86.4%	14.1%	70.8%	9.72% (active)	–
C[C@]12CCc3sc(Nc4ccc(F)cc4F)nc3C1=CC[C@@H]1[C@@H]2CC[C@]2(C)C(=O)CC[C@@H]12	24%	2.15% (active)	69.5%	76.1%	5.6% (active)	70.7%	51%	49.6%	71.9%	–
C/C=C(/C)C(=O)O[C@H]1CC[C@@]2(C)[C@@H]3CC[C@H]4[C@]5(O)C[C@H](O)[C@@]6(O)[C@@H](CN7C[C@@H](C)CC[C@H]7[C@@]6(C)O)[C@]5(O)C[C@@]42O[C@@]13O	138%	136%	92.7%	130%	108%	116%	100%	111%	102%	102%
CN1CCN(c2ccc(Cl)cc2)CC1	6.91% (active)	70.3%	126%	105%	66.9%	88.5%	57%	97.2%	84.4%	–
COC(=O)C12C3C4C1C1C2C3C41NC(=O)c1csc([C@@H](C[C@H](C(C)C)N(C)C(=O)[C@@H](NC(=O)[C@H]2CCCCN2C)C2CC2)OC(C)=O)n1 (stereo not given in full)	8.04% (active)	8.03% (active)	63.9%	4.12% (active)	19.7%	25.6%	9.2% (active)	-24.4% (active)	56%	–
CC(=O)Cc1ccc2c(c1)OCO2	111%	116%	116%	89.1%	115%	98.3%	109%	95.4%	104%	–
Nc1cccnc1	125%	105%	120%	110%	126%	108%	122%	113%	82.9%	113%
C[C@]12CC[C@H]3[C@@H](CC=C4c5nc(N)sc5CC[C@@]43C)[C@@H]1CC[C@@H]2O	103%	95.2%	107%	111%	99.4%	97.1%	100%	98.5%	92.6%	98.7%
COc1ccc(C(C#N)C(C)=O)cc1 (stereo not given)	92.6%	104%	108%	116%	111%	88.9%	107%	103%	93%	101%
COC1C(O)CC(OC2CC(Oc3cc4cc5c(c(O)c4c(O)c3C)C(=O)[C@@H](OC3CC(OC4CC(OC6CC(C)(O)C(OC(C)=O)C(C)O6)C(O)C(C)O4)C(O)C(C)O3)[C@H]([C@H](OC)C(=O)[C@@H](O)[C@@H](C)O)C5)OC(C)C2OC(C)=O)OC1C (stereo not given in full)	-18.3% (active)	-14.9% (active)	-91.6% (active)	-8.36% (active)	-49.6% (active)	-10.5% (active)	-16.2% (active)	-73.9% (active)	-31.7% (active)	-86.3% (active)
Nc1c(Cl)c(Cl)nc(C(=O)O)c1Cl	120%	83.8%	83.5%	106%	136%	111%	98.6%	84.9%	108%	104%
CC1(C)S[C@H]2CC[C@H]3OC(=O)[C@@H]1N23	116%	111%	101%	121%	103%	113%	88%	104%	116%	106%
CC1=C([Te]c2ccccc2)C(=O)c2ccccc2C1=O	-53.4% (active)	14.7%	-49.5% (active)	-24.6% (active)	-35.5% (active)	-18.1% (active)	-34.5% (active)	-71.4% (active)	-26.2% (active)	-22.1% (active)
Oc1cc(Cl)ccc1Oc1ccc(Cl)cc1Cl	14.5%	11%	5.91% (active)	8.82% (active)	-9.98% (active)	21.5%	7.37% (active)	14.7%	21.4%	22.1%
CC12CCC3C(CCC4CC(O)CCC43C)C1CCC2=O (stereo not given)	103%	103%	102%	111%	133%	116%	94.8%	99.1%	-10.3% (active)	98.8%
C=CC[PH+](c1ccccc1)c1ccccc1.C=CC[PH+](c1ccccc1)c1ccccc1.[Pt+2].[S-]c1nc2ccccc2[nH]1.[S-]c1nc2ccccc2[nH]1	15.1%	4.86% (active)	-72.8% (active)	-44.3% (active)	-0.0777% (active)	1.83% (active)	-9.49% (active)	-28.6% (active)	-25.7% (active)	-18.6% (active)
Cc1cc(C(C)(C)C)ccc1O	104%	103%	104%	118%	102%	97.3%	110%	111%	100%	102%
N[C@@H](CCC(=O)CCl)C(=O)O	105% [20 µM]	82.9% [20 µM]	92.5% [20 µM]	92.2% [20 µM]	112% [20 µM]	98.4% [20 µM]	98.9% [20 µM]	104% [20 µM]	99.9% [20 µM]	95.9% [20 µM]
Cc1cc(NC(=O)NCCCOc2ccc(N3C(N)=NC(N)=NC3(C)C)cc2Cl)ccc1S(=O)(=O)F	33.6%	25.1%	55.6%	71.7%	48.6%	32.7%	30.4%	17.5%	25.9%	41%
Nc1ccc(P(=O)(O)O)cc1	119% and 107%	110% and 104%	101% and 95.7%	114% and 103%	117% and 102%	113% and 107%	99.5% and 93.4%	88.6% and 100%	104% and 99.2%	121% and 100%
